Measurements as given in PubChem BioAssay AID624297 (National Center for Advancing Translational Sciences (NCATS), 2012).
Screen size: about 340,000 compounds; about 6,200 (1.8%) were called active. Roughly 10% stayed inconclusive and do not appear here. This excerpt belongs to a sample that is enriched for actives. Values without a mark were called inactive. Calls follow the shape of the dose curve; as a rule, active = well fitted activation curve with a large enough effect; inconclusive = small, poorly fitted or top-dose-only effect; inactive = no such curve, though single readings can be large or run the other way.

Experiment: A quantitative high throughput screen for small molecules that induce DNA re-replication in SW480 colon adenocarcinoma cells. Also: nearly all actives have a fitted effect of over 55% in size. As to re-replication activation: % of control where 0% means no effect.
Details: Hoechst DNA content imaging, 48 h; series mostly up to 46.1 µM; re-replication activation: at the top concentration
From the text: H Molecular Libraries Probe Production Network [MLPCN] NIH Chemical Genomics Center [NCGC] MLPCN Grant: Fast Track K99 CA136555 Assay Provider: Melvin DePamphilis, NICHD, NIH Assay Overview Eukaryotic cells normally restrict genome duplication to once per cell division. When this process is aberrant, DNA re-replication occurs when cells reinitiate DNA replication before the first round of replication is complete. DNA re-replication induces the DNA damage response, arrests cell proliferation, and triggers apoptosis. The cell cycle components cyclin A, Cdt-1, Cdc6 and geminin are critical regulators of this process and their misregulation results in DNA re-replication in normal and cancer cells. To identify compounds that induce re-replication in normal cells, an image-based assay was used to measure DNA content of nuclei, as detected by the fluorescent DNA binding dye, Hoechst. Cell nuclei were imaged by a fluorescence scanning plate imager and compounds that induce DNA re-replication were identified by the increase of nuclei with elevated fluorescence intensity
For screening, 250 cells in 5 uL/well were dispensed into black clear 1536-well plates (Aurora) using a solenoid-based dispenser. Following transfer of 23 nL compound or DMSO vehicle by a pin tool, the plates were incubated 48 hr at 37 C and 5% CO2. After addition of 1 uL/well Hoescht stain, the plates were incubated 40 min at 37 C, 5% CO2 and total intensity of fluorescent objects (nuclei) were enumerated by an Acumen Explorer Ex3 (TTP LabTech) fluorescence scanning plate imager (405 nm excitation, 500-530 nm emission). Keywords: NIH Roadmap, MLPCN, MLI, MLSMR, qHTS, NCGC, DNA replication, cancer
Potency is read from the fitted curve at half-maximal effect.

| Structure (SMILES) | re-replication activation [%] | Potency |
| --- | --- | --- |
| C=CCN1CCC23c4c5ccc(O)c4O[C@H]2C(=O)CC[C@@]3(O)C1C5 (stereo not given in full) | -6.77 | – |
| COc1ccc2c(c1)NP(=S)(c1ccccc1)N2 (stereo not given) | 3.98 | – |
| CCC1(C)CC(CCNCc2ccc(N(C)C)cc2)(c2ccc(F)cc2)CCO1 (stereo not given) | – | 18.4 µM (active) |
| CCC(=O)OC(Cc1ccccc1)(c1ccccc1)C(C)CN(C)C (stereo not given) | -0.571 | – |
| C[C@]12CCC3C(CC[C@H]4[C@H](O)[C@H](O)CC[C@]34C)C1CCC2=O (stereo not given in full) | -11.6 | – |
| Cc1cc(C)c2c(c1)NP(=S)(c1ccccc1)N2 (stereo not given) | 1.64 | – |
| CC=C(C)C(=O)OC1CCN2CC=C(COC(=O)C(O)(C(C)OC)C(C)(C)O)C12 (stereo not given) | -1.17 | – |
| CC1CC=CCC12C(=O)NC(=S)NC2=O (stereo not given) | -3.08 | – |
| Cc1cccc([C@H](C)c2cnc[nH]2)c1C | 0.823 | – |
| O=C(NCc1cccs1)c1ccc(Br)o1 | 3.87 | – |
| CC1=CC(=Cc2sc3ccccc3[n+]2C)C=C(C)O1 | – | 5.8 µM (active) |
| CCC1(CC(C)c2ccccc2)C(=O)NC(=O)NC1=O (stereo not given) | 9.81 | – |
| CC[C@H]1CN2CCc3cc(OC)c(OC)cc3[C@@H]2C[C@@H]1C[C@H]1NCCc2cc(OC)c(OC)cc21 | – | 0.291 µM (active) |
| CC(CC(C#N)(c1ccccc1)c1ccccc1)N1CCCCC1 (stereo not given) | -1.38 | – |
| CCOC(=O)CC(SP1(=S)OCC2(CCCCO2)C(C2CCCCO2)O1)C(=O)OCC (stereo not given) | -18.9 | – |
| O=c1c2ccccc2nc(/C=C/c2ccco2)n1-c1ccccc1O | – | 20.6 µM (active) |
| O=C(Cc1ccccc1[N+](=O)[O-])N1CCN(Cc2ccc3c(c2)OCO3)CC1 | – | 16.4 µM (active) |
| CCC1(c2ccccc2)C(=O)NC(=O)N(C)C1=O (stereo not given) | -2.55 | – |
| Cc1cc(=O)oc2c(C)c(OCC(=O)N3CCN(Cc4ccc5c(c4)OCO5)CC3)ccc12 | 3.09 | – |
| O=c1c2ccccc2nc(-c2ccccc2)n1-c1ccccn1 | -3.63 | – |
| CC[N+]1(CCOC(=O)C(O)(c2ccccc2)c2ccccc2)CCCCC1 | 16.5 | – |
| CCN1C(=O)NC(=O)C2(CCCC2)C1=O | -2.27 | – |
| O=C1NC(=O)C(CCOc2ccccc2)(CCc2ccccc2)C(=O)N1 | -9.88 | – |
| O=c1c2ccccc2nc(-c2ccco2)n1-c1ccc(Br)cn1 | -5.63 | – |
| O=C(CSc1ccccc1)Nc1ccc(C(=O)Nc2cccc(O)c2)cc1 | -29.6 | – |
| C=C(C)C1(CCCC)C(=O)NC(=S)NC1=O | 0.006 | – |
| COc1ccc(C2CC(c3cccs3)=NN2c2nc(C)c(C(C)=O)s2)cc1OC (stereo not given) | – | 14.6 µM (active) |
| Cc1cc(-c2ccc(N)c(C)c2)ccc1N | -2.53 | – |
| O=C1NC(=O)C(Cc2ccccc2)C(=O)N1 | -6.86 | – |
| Cc1cc2ccccn2c1C(C[N+](=O)[O-])c1c(F)cccc1Cl (stereo not given) | – | 7.31 µM (active) |
